Measured values reported in PubChem BioAssay AID1159580 (chemical genetic matrix, 2015).
In all, about 5,500 compounds went through this assay and about 2,000 (36%) were called active. Roughly 18% stayed inconclusive and do not appear here. No stated cut-off is given here; in the data, active means normalized growth mostly below about 0.91 (no sharp cut-off); inconclusive means no clear call, values can overlap the other calls; inactive means mostly above about 0.92. The list shows a part of the results.

Experiment: chemical genetic growth profiling, strain panel (AID 1159580);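 further: tested at 20 µM; growth read once vehicle control cultures reached saturation at 30 °C; 1 = growth at the plate median or of vehicle wells; lower values mean less growth of the strain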
Settings: S. cerevisiae deletion strains, growth OD
[1] = locus YAR019C, strain CDC15, active compounds read low
[2] = locus YBL105C, strain PKC1, active compounds read low
[3] = locus YBR135W, strain CKS1, active compounds read low
[4] = locus YBR136W, strain MEC1, active compounds read low
[5] = locus YBR160W, strain CDC28, active compounds read low
[6] = locus YDL017W, strain CDC7, active compounds read low
[7] = locus YDL028C, strain MPS1, active compounds read low
[8] = locus YDL101C, strain DUN1, active compounds read low
[9] = locus YDL108W, strain KIN28, active compounds read low
[10] = locus YDL132W, strain cdc53, active compounds read low
[11] = locus YDL214C, strain PRR2, active compounds read low
[12] = locus YDR052C, strain DBF4, active compounds read low
[13] = locus YDR054C, strain cdc34, active compounds read low
[14] = locus YDR226W, strain ADK1, active compounds read low
[15] = locus YDR477W, strain SNF1, active compounds read low
[16] = locus YER123W, strain YCK3, active compounds read low
[17] = locus YER133W, strain GLC7, active compounds read low
[18] = locus YFL009W, strain cdc4, active compounds read low
[19] = locus YFL029C, strain CAK1, active compounds read low
[20] = locus YFR003C, strain YPI1, active compounds read low
[21] = locus YFR019W, strain FAB1, active compounds read low
[22] = locus YFR028C, strain CDC14, active compounds read low
[23] = locus YGR040W, strain KSS1, active compounds read low
[24] = locus YGR052W, strain FMP48, active compounds read low
[25] = locus YGR092W, strain DBF2, active compounds read low
[26] = locus YHR030C, strain SLT2, active compounds read low
[27] = locus YHR079C, strain IRE1, active compounds read low
[28] = locus YHR082C, strain KSP1, active compounds read low
[29] = locus YHR205W, strain SCH9, active compounds read low
[30] = locus YIL147C, strain SLN1, active compounds read low
[31] = locus YJL095W, strain BCK1, active compounds read low
[32] = locus YJL128C, strain PBS2, active compounds read low
[33] = locus YJL157C, strain FAR1, active compounds read low
[34] = locus YJR016C, strain ILV3, active compounds read low
[35] = locus YJR066W, strain TOR1 (second series), active compounds read low
[36] = locus YJR066W, strain TOR1, active compounds read low
[37] = locus YKL048C, strain ELM1, active compounds read low
[38] = locus YKL067W, strain YNK1, active compounds read low
[39] = locus YKL101W, strain HSL1, active compounds read low
[40] = locus YKL193C, strain SDS22, active compounds read low
[41] = locus YKL203C, strain TOR2, active compounds read low
[42] = locus YLR113W, strain HOG1, active compounds read low
[43] = locus YLR133W, strain CKI1, active compounds read low
[44] = locus YLR403W, strain SFP1, active compounds read low
[45] = locus YML070W, strain DAK1, active compounds read low
[46] = locus YMR001C, strain CDC5, active compounds read low
[47] = locus YMR205C, strain PFK2 (second series), active compounds read low
[48] = locus YMR277W, strain FCP1, active compounds read low
[49] = locus YNL006W, strain LST8, active compounds read low
[50] = locus YNL020C, strain ARK1, active compounds read low
[51] = locus YNL161W, strain CBK1, active compounds read low
[52] = locus YNL183C, strain NPR1, active compounds read low
[53] = locus YNL207W, strain RIO2, active compounds read low
[54] = locus YNL222W, strain SSU72, active compounds read low
[55] = locus YNL307C, strain MCK1 (second series), active compounds read low
[56] = locus YOL078W, strain AVO1, active compounds read low
[57] = locus YOL136C, strain PFK27, active compounds read low
[58] = locus YOR061W, strain CKA2, active compounds read low
[59] = locus YOR119C, strain RIO1, active compounds read low
[60] = locus YOR231W, strain MKK1, active compounds read low
[61] = locus YOR329C, strain SCD5, active compounds read low
[62] = locus YPL031C, strain PHO85, active compounds read low
[63] = locus YPL153C, strain RAD53, active compounds read low
[64] = locus YPL204W, strain HRR25, active compounds read low
[65] = locus YPL209C, strain IPL1, active compounds read low
[66] = locus YPL256C, strain CLN2, active compounds read low
[67] = locus YPR025C, strain CCL1, active compounds read low
[68] = locus YPR106W, strain ISR1, active compounds read low
[69] = locus YPR111W, strain DBF20, active compounds read low
[70] = strain NNK1, active compounds read low
[71] = strain TSCII, active compounds read low

Measured: normalized growth

Cc1cc(Br)ccc1-n1c(Sc2c([N+](=O)[O-])cc(C(F)(F)F)cc2[N+](=O)[O-])nc2ccccc2c1=O
inactive: [1] 0.99 | [2] 0.985 | [3] 0.984 | [4] 0.978 | [5] 0.988 | [6] 0.989 | [7] 0.983 | [8] 0.988 | [9] 0.984 | [10] 0.994 | [11] 0.892 | [12] 0.989 | [13] 0.985 | [14] 0.981 | [15] 0.933 | [16] 0.901 | [17] 0.933 | [18] 0.986 | [19] 0.986 | [20] 0.986 | [21] 0.952 | [22] 0.994 | [23] 0.938 | [24] 0.945 | [25] 0.968 | [26] 0.972 | [27] 0.922 | [28] 0.997 | [29] 0.879 | [30] 0.984 | [31] 0.88 | [32] 0.915 | [33] 0.927 | [34] 0.987 | [35] 0.885 | [36] 1.06 | [37] 0.946 | [38] 0.943 | [39] 0.93 | [40] 0.982 | [41] 1 | [43] 0.95 | [44] 0.961 | [45] 0.923 | [46] 0.981 | [47] 0.939 | [48] 0.982 | [49] 0.981 | [50] 0.943 | [51] 0.982 | [52] 1.02 | [53] 0.999 | [54] 0.983 | [55] 0.932 | [56] 0.984 | [57] 0.926 | [58] 0.937 | [59] 0.998 | [60] 0.955 | [61] 0.988 | [62] 0.923 | [63] 0.917 | [64] 0.928 | [65] 0.99 | [66] 0.943 | [67] 0.983 | [68] 0.968 | [69] 0.972 | [70] 0.968 | [71] 0.993
active: [42] 0.841

Cc1ccc(S(=O)(=O)CCSC2=CC(=O)CC(C)(C)S2)cc1
inactive: [1] 1.01 | [2] 0.987 | [3] 1 | [4] 1 | [5] 0.998 | [6] 0.998 | [7] 1 | [8] 1 | [9] 1 | [10] 1 | [11] 0.98 | [12] 1 | [13] 0.998 | [14] 0.994 | [15] 0.974 | [16] 0.924 | [17] 0.895 | [18] 0.997 | [19] 1.01 | [20] 0.997 | [21] 0.905 | [22] 0.998 | [23] 0.948 | [24] 0.987 | [25] 1 | [26] 0.987 | [27] 1.06 | [28] 1.08 | [29] 0.988 | [30] 0.997 | [31] 0.948 | [32] 1.02 | [33] 0.973 | [34] 0.999 | [35] 0.892 | [36] 1.04 | [37] 0.985 | [38] 0.987 | [39] 0.995 | [40] 1 | [41] 0.978 | [42] 1.05 | [43] 0.963 | [44] 0.95 | [45] 0.965 | [46] 0.999 | [47] 0.974 | [48] 1 | [49] 0.996 | [50] 0.979 | [51] 1 | [52] 1.02 | [53] 1 | [54] 1 | [55] 0.977 | [56] 0.997 | [57] 0.929 | [58] 0.969 | [59] 0.996 | [60] 0.968 | [61] 1 | [62] 0.961 | [63] 0.959 | [64] 0.912 | [65] 0.998 | [66] 1.09 | [67] 1 | [68] 1.01 | [69] 0.999 | [70] 1.03 | [71] 1
